Assay results: PubChem BioAssay
Measured potencies and affinities stand elsewhere. Inconclusive results are not listed. Activity calls are given as the source filed them. Unless noted, the rule behind the calls is not given here.

Experiments:
[1] = cytotoxicity in PAX8-dependent RMG-1 cells, dose response, cell-based, cherry-pick (AID 687029;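 active = signal drop whose fitted half-maximal concentration is at most twice the top valid dose, in every test run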;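 note: cells exposed to compound for 96 hours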)
[2] = cytotoxicity in IOSE-T80 ovarian epithelial cells, dose response, selectivity assay for PAX8 inhibitor project, cell-based, cherry-pick (AID 687032;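 active = fitted half-maximal concentration for viability loss no higher than twice the top valid dose, in every repeat run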;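 note: cells exposed to compound for 96 h before reading; 0% = neutral control wells and -100% = 2 µM mitoxantrone kill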)
[3] = inhibitors of CMV-promoter luciferase reporter, dose response, counter-screen for Pax8 inhibitor project, cell-based, HEK293, luminescence, dry powder (AID 743020;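 active = signal-lowering compounds whose fitted half-maximal concentration is at or below twice the top tested dose in every run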;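 note: HEK293 cells stably expressing the CMV luciferase reporter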)
[4] = NIH:OVCAR-3 ovarian cancer cell cytotoxicity, dose response, PAX8 inhibitor project, plate reader, dry powder samples (AID 743044); details: max activity: at 35 µM, stronger effect = lower value unless noted
[5] = IOSE-T80 ovarian epithelial cell cytotoxicity, dose response, cytotoxicity control for PAX8 inhibitor project, plate reader, dry powder samples (AID 743045);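 note: 0% = neutral control median and -100% = positive control median; more negative values mean more cell killing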
[6] = cytotoxicity in OVCAR8 ovarian cancer cells, dose response, PAX8 project, cell-based, plate reader, dry powder samples (AID 743197)
[7] = A2780 ovarian cancer cell cytotoxicity, dose response, cytotoxicity control, plate reader, dry powder samples (AID 743046);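 note: 0% = neutral control wells and -100% = cytotoxic reference compound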
[8] = IGROV1 ovarian cancer cell cytotoxicity, dose response, PAX8 inhibitor project, plate reader, dry powder samples (AID 743043);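 note: more negative means fewer viable cells or more cytotoxicity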
[9] = non-specific cell cytotoxicity, dose response, cytotoxicity control for PAX8 inhibitor project, plate reader, dry powder samples (AID 743021)

Measured: max activity

CCc1cnc(N2[C@@H](C#N)[C@@H](c3ccc(C#CC(C)C)cc3)[C@@H]2CO)s1
inactive: [1] | [2] | [3] | [4] 27.5% [at 1 µM, stronger effect = lower value] | [5] | [6]

COc1ccccc1-c1ccc([C@@H]2[C@@H]3CN(S(=O)(=O)c4ccc(-c5ccccc5)cc4)C[C@H]2N3)cc1
inactive: [1] | [2] | [3] | [5] | [7]

C[C@@H]1CCCCO[C@H](CN(C)Cc2ccc(Cl)c(Cl)c2)[C@@H](C)CN([C@@H](C)CO)C(=O)c2cc(NC(=O)c3ccccc3)ccc2O1
inactive: [1] | [2] | [3] | [5] | [7]

Cc1ccccc1-c1ccc([C@@H]2[C@H](CO)N3CCCCN(C(=O)Nc4cccc(F)c4)C[C@@H]23)cc1
not listed: [4] | [8] | [9]
inactive: all other assays above

COc1ccc2c3c(n(C)c2c1)[C@H](CO)NCC31CCN(Cc2cc(-c3ccccc3)on2)CC1
inactive: [1] | [2] | [3] | [4] 40.6% [at 0.5 µM, stronger effect = lower value] | [5] | [7]

Cc1ccc(S(=O)(=O)Nc2ccc3c(c2)CC(=O)N([C@@H](C)CO)C[C@H](C)[C@@H](CN(C)Cc2ccc(Oc4ccccc4)cc2)O3)cc1
inactive: [1] | [2] | [3] | [8] | [6]

C[C@@H]1CCCCO[C@H](CN(C)CC2CCCCC2)[C@H](C)CN([C@H](C)CO)C(=O)c2cc(NS(=O)(=O)c3ccccc3)ccc2O1
inactive: [1] | [2] | [3] | [5] | [7]

COc1ccccc1NC(=O)N1CCCCN2[C@H](CO)[C@H](c3ccc(-c4cccc(C)c4)cc3)[C@H]2C1
not listed: [4] | [8] | [9]
inactive: all other assays above

COc1ccc(S(=O)(=O)Nc2ccc3c(c2)C(=O)N([C@@H](C)CO)C[C@H](C)[C@H](CN(C)Cc2ccc(C(F)(F)F)cc2)OCCCC[C@H](C)O3)cc1
inactive: [1] | [2] | [3] | [7] | [6]

COc1ccc(NC(=O)Nc2ccc3c(c2)C(=O)N([C@H](C)CO)C[C@@H](C)[C@H](CN(C)Cc2ccc(C(F)(F)F)cc2)OCCCC[C@H](C)O3)cc1
inactive: [1] | [2] | [3] | [5] | [7]

CCCNC(=O)N(C)C[C@H]1N[C@@H](CO)[C@@H]1c1ccc(C2=CCCCC2)cc1
inactive: [1] | [2] | [3] | [7]

COc1ccc(NC(=O)N2CC(=O)N3[C@H](C2)[C@H](c2ccc(/C=C/c4ccccc4)cc2)[C@@H]3CO)cc1
inactive: [1] | [2] | [3] | [5] | [6]

O=C1CN(S(=O)(=O)Cc2ccccc2)C[C@@H]2[C@@H](c3ccc(C#Cc4ccc(F)cc4)cc3)[C@@H](CO)N12
inactive: [1] | [2] | [3] | [4] -59.7% [at 16 µM, stronger effect = lower value] | [5] | [7]

O=C(c1ccc(F)cc1)N1CC(=O)N2[C@@H](CO)[C@@H](c3ccc(C#Cc4ccc(F)cc4)cc3)[C@@H]2C1
inactive: [1] | [2] | [3] | [5] | [7]

Cc1ccccc1-c1ccc(C2[C@@H]3CN(C(=O)Nc4cccc(F)c4)C[C@H]2N3)cc1 (some centres not stated)
not listed: [4] | [8] | [9]
inactive: all other assays above

C[C@H](CO)N1C[C@H](C)[C@H](CN(C)Cc2ccc(C(F)(F)F)cc2)OCCCC[C@H](C)Oc2ccc(NC(=O)Cc3ccccc3)cc2C1=O
inactive: [1] | [2] | [3] | [5]

CCS(=O)(=O)N1CC(=O)N2[C@H](CO)[C@@H](c3ccc(-c4ccccc4F)cc3)[C@H]2C1
inactive: [1] | [2] | [3] | [5] | [7]

C[C@@H]1CN([C@H](C)CO)C(=O)c2cc(NC(=O)Nc3ccc(C(F)(F)F)cc3)ccc2O[C@@H](C)CCCCO[C@H]1CN(C)Cc1ccc2c(c1)OCO2
inactive: [1] | [2] | [3] | [4] -34.3% | [5] | [7]

O=C(C1CCC1)N1CC(=O)N2[C@H](CO)[C@H](c3ccc(C#CCc4ccccc4)cc3)[C@H]2C1
inactive: [1] | [2] | [3] | [5]

C[C@H](CO)N1C[C@H](C)[C@@H](CN(C)S(=O)(=O)c2cccs2)OCCCC[C@H](C)Oc2ccc(NS(=O)(=O)c3ccc(Cl)cc3)cc2C1=O
inactive: [1] | [2] | [3] | [5] | [7]

C[C@@H]1CN([C@@H](C)CO)C(=O)Cc2cc(NS(=O)(=O)c3ccccc3)ccc2O[C@H]1CN(C)Cc1ccc(C(F)(F)F)cc1
inactive: [1] | [2] | [3] | [5] | [7]

Cc1ccc(S(=O)(=O)Nc2ccc3c(c2)C(=O)N([C@@H](C)CO)C[C@@H](C)[C@H](CN(C)Cc2ccc(C(F)(F)F)cc2)OCCCC[C@@H](C)O3)cc1
inactive: [1] | [2] | [3] | [5] | [7]

N#C[C@H]1[C@@H](c2ccc(C#Cc3ccc(F)cc3)cc2)[C@H](CO)N1C(=O)C1CCCC1
inactive: [1] | [2] | [3] | [5]

C[C@H](CO)N1C[C@H](C)[C@@H](CN(C)Cc2ccc(-c3ccccc3)cc2)Oc2ccc(NS(=O)(=O)c3ccccc3)cc2CC1=O
inactive: [1] | [2] | [3] | [4] 6.95% | [5] | [6]

Cc1ccc(S(=O)(=O)Nc2ccc3c(c2)C(=O)N([C@H](C)CO)C[C@H](C)[C@H](CN(C)Cc2ccc(C(F)(F)F)cc2)OCCCC[C@H](C)O3)cc1
inactive: [1] | [2] | [3] | [8] | [7]

Cc1ccc(-c2ccc(C3[C@@H]4CN(C(=O)Nc5ccc(C(F)(F)F)cc5)C[C@H]3N4)cc2)cc1 (some centres not stated)
inactive: [1] | [2] | [3] | [8] | [7]

C[C@@H]1CN([C@H](C)CO)C(=O)c2cc(NC(=O)CCCCCC(=O)Nc3ccccc3N)ccc2O[C@@H]1CN(C)Cc1ccc(C(F)(F)F)cc1
not listed: [4] | [8] | [9]
inactive: all other assays above

C[C@@H]1CN([C@H](C)CO)C(=O)c2cc(NC(=O)Nc3ccc(C(F)(F)F)cc3)ccc2O[C@@H](C)CCCCO[C@@H]1CN(C)Cc1ccccc1
inactive: [1] | [2] | [3] | [5]

CCN1CCN(Cc2ccc(NC(=O)c3cc(NC(=O)C(=O)c4c[nH]c5ccccc45)cc(OC)c3)cc2C(F)(F)F)CC1
inactive: [1] | [2] | [9]

COc1ccc(C(=O)NN(C)c2nc(C(F)(F)F)nc3ccccc23)cc1
inactive: [1] | [2] | [9]

COc1cc(/C=N\NC(=O)c2ccc(-c3ccccc3)cc2)cc(OC)c1OC(C)=O
inactive: [1] | [2] | [9]

CC(C)(C)OC(=O)NCCCC[C@H](NC(=O)c1[nH]cnc1C(=O)N[C@@H](Cc1ccccc1)C(=O)OC(C)(C)C)C(=O)OC(C)(C)C
inactive: [1] | [2] | [9]

O=C(O)CCCN1C(=O)/C(=C\C(Cl)=C\c2ccccc2)SC1=S
inactive: [1] | [2] | [9]

C=CCNC(=S)N/N=C(\C)c1ccccn1
inactive: [1] | [2] | [9]

CS(=O)(=O)Nc1ccc2c(c1)[C@@H]1C[C@@H](CC(=O)NCc3ccc(Oc4ccccc4)cc3)O[C@@H](CO)[C@@H]1O2
inactive: [1] | [2] | [9]

Cc1ccc(S(=O)(=O)CCC(=O)c2ccc(F)cc2)cc1
inactive: [1] | [2] | [9]

CCOc1ccccc1C1C2=C(COC2=O)Nc2cc3c(cc21)OCO3 (configuration not stated)
inactive: [1] | [2] | [9]

CCOC(=O)c1cnc2ccc(C(=O)OC)cc2c1Nc1ccc(C(=O)O)cc1
inactive: [1] | [2] | [9]

COc1cc(OC)c(NC2=CC(=O)C(=O)c3ccccc32)cc1Cl
inactive: [1] | [2] | [9]

COc1cccc2c1C(=O)c1c(O)c3c(c(O)c1C2=O)CC(O)(C(C)=O)CC3OC1CC(N(C)C)C(O)C(C)O1 (configuration not stated)
inactive: [1] | [2] | [9]

C=C1C(=O)[C@]23C[C@H]1CCC2[C@]1(C)CCC[C@@](C)(C(=O)O)C1C[C@@H]3O (some centres not stated)
inactive: [1] | [2] | [9]

N#CC1(NC(=O)Cn2ncc(Cl)c(Cl)c2=O)CCCCC1
inactive: [1] | [2] | [9]

O=C(Nc1ccc([N+](=O)[O-])cc1)Nc1nc(-c2ccc(Cl)s2)cs1
inactive: [1] | [2] | [9]

COc1cc(C2C3=C(Nc4ncnn42)c2ccccc2CC3)cc(OC)c1OC (configuration not stated)
inactive: [1] | [2] | [9]

O=C(Nc1cccc(F)c1)N1C[C@@H]2N[C@H](C1)C2c1ccc(-c2ccc(F)cc2)cc1 (some centres not stated)
inactive: [1] | [2] | [3] | [7] | [6]

CC1CCN(CCc2nc3cc(NS(=O)(=O)c4ccccc4)ccc3n2C)CC1
inactive: [1] | [2] | [9]

C=C1C(=O)O[C@@H]2C[C@@H](C)[C@@H]3C=CC(=O)[C@@]3(C)[C@@H](OC(C)=O)[C@H]12
inactive: [1] | [2] | [9]

CCS(=O)(=O)c1ncc(Cl)c(C(=O)Nc2ccc(S(=O)(=O)N3CCCC(C)C3)cc2)n1 (configuration not stated)
inactive: [1] | [2] | [9]

N#Cc1cccc(-c2ccc(C3[C@@H]4CN(C(=O)C5CC5)C[C@H]3N4)cc2)c1 (some centres not stated)
inactive: [1] | [2] | [9]

Cc1ccc(C)c(CSC2=NCCN2C(=O)Cc2ccc([N+](=O)[O-])cc2)c1
inactive: [1] | [2] | [9]
